Assay outcomes as filed in PubChem BioAssay.
CHX counter – counter-screen for Shiga toxin inhibitors: cycloheximide protein synthesis inhibition; cell reporter, cycloheximide protein synthesis inhibition counterscreen; max response, %; 12% of 300,000 active; AID 2314; in the data active = max response mostly above about 13%, no sharp cut-off; inactive = mostly below about 14%; also: read at 38.3 µM for the half of the compounds with a filed dose
Pf growth 48h – P. falciparum growth inhibition at 48 hours (one generation); P. falciparum luciferase growth in erythrocytes, 48 h; Potency, µM (titrated, usually from 28.7 µM), hits mostly inhibitors; 5.9% of 310,000 active; AID 504832
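Luminescence readout; reporter = integrated firefly luciferase in P. falciparum. RBC culture at 2% hematocrit, 0.1% parasitemia final, 37 C/5% CO2; decreased signal taken as growth inhibition.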
NS1 inh – inhibitors of influenza NS1 protein function. Potency, µM (series often up to 46.1 µM). 0.4% of 270,000 active. AID 2326; calls by dose curve; also: actives are rising curves; nearly all actives have a fitted effect of over 50% in size
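S. cerevisiae expressing influenza A NS1, grown in glucose, washed, then diluted 1:100 into pH 6.0 -URA galactose medium with 23 nl compound. Growth recovery read as OD600; NS1-free strain serves as control.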
FBPA Giardia inh – blocks Giardia fructose-bisphosphate aldolase activity; 0.71% of 290,000 active; Potency, µM (top dose mostly 59.6 µM), most hits filed as inhibitors; purified Giardia FBPA; A8B2U2; AID 2451; also: nearly all actives have a fitted effect of over 55% in size
Target sequence (A8B2U2 whole entry, looked up): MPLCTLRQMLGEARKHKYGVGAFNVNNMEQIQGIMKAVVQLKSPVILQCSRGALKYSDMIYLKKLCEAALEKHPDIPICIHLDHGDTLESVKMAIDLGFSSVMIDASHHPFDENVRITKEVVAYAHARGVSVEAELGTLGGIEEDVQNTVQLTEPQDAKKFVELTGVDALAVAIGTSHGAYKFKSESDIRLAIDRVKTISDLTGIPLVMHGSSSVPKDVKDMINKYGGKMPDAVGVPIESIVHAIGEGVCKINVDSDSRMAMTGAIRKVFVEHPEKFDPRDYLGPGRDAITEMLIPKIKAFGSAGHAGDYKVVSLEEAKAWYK
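Giardia FBPA (40 nM reagent) was preincubated 10 min at RT with compound (up to 57.5 uM final), then substrate plus GAPDH/TPI/NAD/arsenate coupling system with diaphorase/resazurin was added; resorufin fluorescence (525/598 nm) was read after 20 min.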
Pf growth 96h – inhibits malaria parasite growth, 96 h; 6.9% of 320,000 active; Potency, µM (doses to about 28.7 µM), usual class: inhibitors; P. falciparum luciferase reporter growth, 96 h
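Erythrocytes infected with luciferase-expressing P. falciparum were dispensed at 2% hematocrit and 0.05% parasitemia (final), then incubated with compounds 96 hours at 37 C in 5% CO2. Luminescence after detection reagent addition reported growth.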
Shiga toxin inh – Shiga toxin inhibition | Vero cells, Shiga toxin protein synthesis inhibition reporter | inhibition, % at 38.7 µM | 9.2% of 290,000 active; in the data active = inhibition mostly above about 28%, no sharp cut-off; inactive = mostly below about 43%
Numbers stand for hits; - = inactive; ? = inconclusive; . = no result shown; [ ] = dose if it differs, or a comment. Shown are actives, neighbours in structure and some others; about 21% of the full set was active somewhere. Unless noted, calls follow the shape of the dose curve; as a rule, active = well fitted curve in the direction sought with a large enough effect; inconclusive = small, poorly fitted or top-dose-only effect, or another doubt; inactive = no such curve, though single readings can be large; an effect the other way counts as inactive or inconclusive.

SMILES | CHX counter | Pf growth 48h | NS1 inh | FBPA Giardia inh | Pf growth 96h | Shiga toxin inh
O=C(/C=C/c1ccco1)Nc1ccccc1N1CCCCC1 | 24.3 | ? | . | - | -[1.15 µM] | 92.4
COCCOC(=O)C1=C(C)NC(=O)N(C(C)=O)C1c1ccc(Cl)cc1 (configuration not stated) | - | ? | - | - | 2.3µM | -
CCOC(=O)N/N=C(\C)c1ccc(C)c([N+](=O)[O-])c1 | 16 | - | ? | - | - | -
COc1ccc(NC(=O)CN(C)C(=O)c2cccc(S(=O)(=O)Nc3ccc(F)cc3)c2)cc1 | . | ? | . | . | - | .
CCOC(=O)OCC1OC(C#Cc2ccc(C)cc2C)C=CC1OC(=O)OCC (configuration not stated) | . | . | . | -[12.9 µM] | . | .
O=C(Nc1ccccn1)c1ccc2c(c1)OCO2 | 36.1 | - | . | - | - | 44.0
Cn1nnnc1N=N/C(=N/Nc1ccccc1)c1ccccc1 | 17 | ? | - | - | ? | -
COc1ccc(Oc2ncccc2[N+](=O)[O-])cc1 | - | ? | - | - | 12µM | -
Cc1cccc(NN=C2c3ccccc3-c3ccccc32)c1 | - | - | - | - | - | -
CCOCCCN(C(=O)Cn1nnc(-c2ccc(C)o2)n1)C(C(=O)NCC1CCCO1)c1ccc(F)cc1 (configuration not stated) | - | - | - | - | ? | -
COc1cc(C#N)ccc1OCC(=O)NCCC1=CCCCC1 | . | - | . | . | - | .
COc1ccc(Cl)cc1S(=O)(=O)N1CCN(c2ccc(F)cc2)CC1 | - | - | - | - | ? | -
O=C(NCCC1=CCCCC1)c1ccc([N+](=O)[O-])cc1 | 75 | - | - | - | - | 131
CCOC1=C/C(=C/c2c(N)n3nc(-c4ccccc4)sc3nc2=O)C=CC1=O | - | ? | - | - | - | -
COc1ccc(/C=C2/Sc3ccc(C(=O)N4CCOCC4)cc3NC2=O)cc1OC | - | ? | - | - | 15µM | -
COCC(C)NC(=O)Cc1ccc(F)cc1 (configuration not stated) | - | - | - | - | 9.28µM | -
Cc1cccc(OCc2nnc(SCC(=O)N3CCCCC3)o2)c1 | - | - | ? | - | - | -
NC1=NS(=O)(=O)NC1c1cccc(F)c1 (configuration not stated) | - | - | . | - | - | -
Cc1ccc(C(C(=O)NCCc2ccccc2)N(C(=O)c2csnn2)C2CC2)cc1 (configuration not stated) | - | - | - | . | - | -
Cc1cc(C)c(C#N)c(N2CCN(C(=O)C3COc4ccccc4O3)CC2)n1 (configuration not stated) | . | ? | . | . | - | .
COC(=O)c1ccc(C(=O)OC)c(NC(=O)COC(=O)c2ccccc2OC)c1 | - | - | - | - | - | -
CC1(C)CC(=O)C=C(c2ccc(I)cc2)C1 | . | 4.65µM | . | . | ? | .
O=C(Cc1ccccc1)Nc1ccc(NC(=O)c2cccc(Cl)c2)cc1 | - | - | - | - | - | -
COc1ccc(C(=O)NCCSc2ccccc2)cc1 | 46 | - | - | - | ? | 21
Cn1c(SCC(=O)c2ccccc2)nnc1-c1ccc(O)cc1 | 35 | . | - | - | - | 68
SMILES | CHX counter | Pf growth 48h | NS1 inh | FBPA Giardia inh | Pf growth 96h | Shiga toxin inh
Cc1cnc(NC(=O)CSc2nnc(-c3ccccc3)o2)s1 | 41.5 | - | - | - | - | 43.6
CSc1c2c(nc3ncnn13)CCC2 | - | ? | - | - | 9.3µM | -
N/C(=N\OC(=O)CC1CCCCC1)c1cccnc1 | 27 | - | - | - | ? | -
Cn1cc(CCCC(=O)NCc2ccc(F)cc2)c2ccccc21 | - | ? | - | - | 2.08µM | -
CCOc1ccccc1/C=C/C(=O)NCC(=O)N1CCC(N(C)C2CCCCC2C)CC1 (configuration not stated) | - | ? | - | . | - | -
COc1ccc(-c2csc(NC(=O)c3ccccc3NS(=O)(=O)c3ccc(C)cc3)n2)cc1 | - | - | - | - | - | -
COc1cc(-c2c(C#N)c(N)nc3c2c(C)nn3-c2ccc(C)c(C)c2)cc(OC)c1OC | - | 4.65µM | ? | - | -[5.75 µM] | -
